# Laboratory results published in PubChem BioAssay (Tox21).
# Inconclusive results are not listed. Values without a mark were called inactive. The call rests on the fitted dose curve; in most records, active means well fitted inhibition curve with a large enough effect in the repeat runs; inconclusive means weak or mixed curves; inactive means no such curve, though single readings can be large or run the other way.
# Biological target: Cytochrome P450 3A4 (Homo sapiens) (UniProt P08684)
# Test: Cytochrome P450 Family 3 Subfamily A Member 4 (CYP3A4) small molecule antagonists: luciferase reporter qHTS assay (AID 1671201); further: nearly all actives have a fitted effect of over 50% in size
# Details: P450-Glo CYP3A4 enzyme, luciferin luminescence, 1 h; series mostly up to 115 µM; activity change, negative = inhibition: at the top concentration
# Method in brief: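 Relative luminescence units after 20 min with luciferin detection reagent served as read-out. Beforehand, CYP3A4 turned over a proluciferin substrate for 1 h at room temperature with NADPH regeneration, following 10 min compound preincubation.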
# On the % scale 0 is the no-effect control and ±100 the full control effect.
# Cytochrome P450 3A4 (Homo sapiens), sequence (P08684 whole entry, looked up): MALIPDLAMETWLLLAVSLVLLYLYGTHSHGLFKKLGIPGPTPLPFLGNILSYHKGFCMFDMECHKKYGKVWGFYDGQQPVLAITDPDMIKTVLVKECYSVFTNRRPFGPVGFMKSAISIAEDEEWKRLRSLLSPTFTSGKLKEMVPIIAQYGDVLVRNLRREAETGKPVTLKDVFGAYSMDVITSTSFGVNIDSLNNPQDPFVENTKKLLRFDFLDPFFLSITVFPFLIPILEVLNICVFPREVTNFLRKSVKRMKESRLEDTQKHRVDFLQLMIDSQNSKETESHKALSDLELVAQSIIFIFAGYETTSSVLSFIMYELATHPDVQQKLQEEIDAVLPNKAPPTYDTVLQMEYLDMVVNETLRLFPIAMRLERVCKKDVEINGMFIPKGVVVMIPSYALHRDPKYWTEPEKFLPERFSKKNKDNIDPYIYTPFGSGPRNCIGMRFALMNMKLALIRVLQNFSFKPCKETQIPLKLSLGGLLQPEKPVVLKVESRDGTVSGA
row,SMILES,"activity change, negative = inhibition"
1,CC(C)(CCC(=O)O)C(=O)O,5.9%
2,C=CC(=O)OCCCl,0.74%
3,CC(=O)Oc1cccc(C)c1,12.1% [at 52.9 µM]
4,C1CCC2(CCCCO2)OC1,0.804%
5,C=CCCC(=O)O,10.5%
6,CO[C@@]1(NC(=O)C(C(=O)O)c2ccc(O)cc2)C(=O)N2C(C(=O)O)=C(CSc3nnnn3C)CO[C@@H]21 (stereo not given in full),-0.299% [at 52.9 µM]
7,CN(C)C(=O)Oc1cccc([N+](C)(C)C)c1,0.817% [at 52.9 µM]
8,Cc1ccnc(NS(=O)(=O)c2ccc(N)cc2)n1,0.876% [at 52.9 µM]
9,[Ca+2],6.79%
10,CCCC(C)C(=O)OCC (stereo not given),0.943%
11,CC(C)C1CCC(O)CC1 (stereo not given),3.32%
12,CC1=NN(c2cccc(S(=O)(=O)O)c2)C(=O)C1,8.74%
13,CCNS(=O)(=O)c1ccc(C)cc1,-14.3%
14,C=CCOCC(O)CO (stereo not given),14.2%
15,CCCc1ncc(C[n+]2ccccc2C)c(N)n1,10.8% [at 52.9 µM]
16,CC1(C)[C@@H]2CC[C@@]1(C)[C@H](O)C2,2.9%
17,OCCCCCO,-0.0384%
18,Cc1ccccc1N=C(N)N=C(N)N,-16.1%
19,O=C(O)CCCC[P+](c1ccccc1)(c1ccccc1)c1ccccc1,9.32% [at 52.9 µM]
20,COc1ccc2cc1Oc1cc3c(cc1OC)CC[N+](C)(C)[C@H]3Cc1ccc(cc1)Oc1c(OC)c(OC)cc3c1[C@@H](C2)[N+](C)(C)CC3,-23.1% [at 52.9 µM]
21,CN1[C@@H]2CC[C@H]1CC(OC(=O)C(O)c1ccccc1)C2 (stereo not given in full),2.28% [at 52.9 µM]
22,CCCCCCCCCCCCCCCCCCO,2.36% [at 52.9 µM]
23,C=CCCCCCCCCC(=O)OCC,4.26%
24,O=C(O)Cc1csc(-c2ccc(Cl)cc2)n1,5.54% [at 52.9 µM]
25,Nc1ccn([C@@H]2O[C@H](CO)[C@@H](O)C2(F)F)c(=O)n1,1.86% [at 52.9 µM]
26,CC(C)CC(C)(N)C#N (stereo not given),3.5%
27,Nc1ccncc1N,9.69% [at 52.9 µM]
28,C[N+](C)(CCOc1ccccc1)Cc1cccs1,2.32% [at 52.9 µM]
29,CN1CCN(c2cc3c(nn2)Oc2ccccc2N3C)CC1,7.5% [at 23.6 µM]
30,COc1ccccc1OCC1CNC(=O)O1 (stereo not given),-25.3% [at 52.9 µM]
